Hit rate of the full screen: of about 300,000 compounds, about 3,200 (1.1%) were called active. The sample holds actives, similar compounds and a random draw of the others, so the mix is not that of the screen. A number with no mark means an inactive call.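 The calls were made as follows: active = inhibition above the campaign mean inhibition plus 3 SD (cut at about 35% in these data); inactive = the rest.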
molecular target: Glutathione S-transferase omega-1 (Homo sapiens) (UniProt P78417); assay: inhibitors of recombinant GSTO1, primary screen, counter-screen for RBBP9 inhibitor project, biochemical, fluorescence polarization (AID 1974); conditions: recombinant GSTO1, activity-based probe fluorescence polarization; at 5.96 µM; active compounds read high;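 also: 0% = GSTO1-1 with DMSO and 100% = wells lacking GSTO1-1 enzyme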
Sequence (P78417 whole entry, looked up): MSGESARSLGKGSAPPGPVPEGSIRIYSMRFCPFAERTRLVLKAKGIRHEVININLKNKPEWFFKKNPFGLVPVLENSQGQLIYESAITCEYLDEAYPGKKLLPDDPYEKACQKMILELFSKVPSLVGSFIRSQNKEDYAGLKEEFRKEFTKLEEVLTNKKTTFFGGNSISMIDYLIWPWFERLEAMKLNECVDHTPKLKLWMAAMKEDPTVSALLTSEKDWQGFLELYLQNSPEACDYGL

Compound | inhibition
Cc1cccc(NC(=O)c2ccc(S(=O)(=O)N(C)CC3CCCO3)cc2)c1C (stereo not drawn) | -5.06%
COc1ccc(CN(C)C(=O)CC(c2ccccc2)c2ccccc2)cc1 | -5.61%
Cc1nn(-c2ccccc2)c2c1C(c1ccc(F)cc1)C(C#N)=C(N)O2 (stereo not drawn) | 25.3%
CSc1nnc(C2CCCN(CC(=O)Nc3ccccc3N3CCOCC3)C2)n1C(C)C (stereo not drawn) | 4.43%
COc1cc(CC(=O)N/N=C/c2ccccc2)c([N+](=O)[O-])cc1OC | -0.51%
COC(=O)c1cc(CNC(=O)CC(C)c2ccccc2)ccc1OC (stereo not drawn) | 3.39%
Cc1ccsc1/C=N/Nc1ccc(Cl)nn1 | -1.2%
CCOc1ccc(CCNC(=O)COC(=O)c2ccc(F)c(S(=O)(=O)N3CCOCC3)c2)cc1OCC | 11.6%
Cc1nc2ccccc2c(=O)n1-c1ccc(NS(=O)(=O)c2ccc(F)cc2F)cc1 | -1.88%
Cc1csc2nc(O)c(C(=O)NCCN3CCOCC3)c(=O)n12 | -2.86%
Clc1ccc(C2=CSC3=Nc4cccc5cccc(c45)N23)cc1 | 58.2% (active)
CCOCCn1[nH]c2ccccc2c1=O | 1.49%
O=C(Nc1ccc2nc3n(c(=O)c2c1)CCCC3)c1ccc(Cl)nc1 | -3.93%
Cc1ccc(S(=O)(=O)N(C)c2ccc(OCC(=O)OCC(=O)N(CC#N)c3ccccc3)cc2)cc1 | 2.81%
CCN(CCCNC(=O)CCn1c(=O)[nH]c2ccsc2c1=O)c1ccccc1 | 0.71%
Cc1cc(Cl)c(S(=O)(=O)NCC2CCCO2)cc1OCC(N)=O (stereo not drawn) | -0.4%
CCCS(=O)(=O)Nc1c(C(=O)O)[nH]c2ccccc12 | 0.73%
CCCC1C(=O)N2C(N(C)C)=Nc3ccc(C)cc3N2C1=O (stereo not drawn) | -1.7%
CCOc1c(Br)cc(/C=C2\C(=O)N(CCC#N)N=C2C)cc1OC | 39.6% (active)
CC(C)(C)C(=O)OCc1nc(-c2ccc(O)c(O)c2)cs1 | 37.1% (active)
CC(=O)N(C)c1ccc(NC(=O)C(F)(F)F)cc1 | 2.55%
Cc1ccc(NC(=O)CSc2cccc3cccnc23)c(C)c1 | 14.1%
CC(C)(C)c1ccc(NC(=O)NCc2ccco2)cc1 | 3.61%
COc1ccc(NC(=O)CSc2nnc(Cc3ccccc3)c(=O)n2N)cc1 | 36.1% (active)

Compound | inhibition
Cc1nc2nc(C)c(CCC(=O)N3CCN(c4ccccc4)CC3)c(C)n2n1 | 8.27%
CN(C)[C@@H]1C(=O)C(C(N)=O)=C(O)[C@@]2(O)C(=O)C3=C(O)c4c(O)ccc(Cl)c4[C@@H](O)[C@H]3C[C@@H]12 | 69.1% (active)
Cc1cc(C(=O)N/N=C/c2ccccc2[N+](=O)[O-])c(C)o1 | -0.23%
CS(=O)(=O)n1nc(-c2ccco2)nc1N | -5.37%
N#CC1=C(N)C(C#N)(C#N)[C@H](c2ccsc2)[C@H]2COCC=C12 | 10.3%
O=C(NNc1ccccn1)c1ccc(Cl)nc1 | 12.7%
O=C(Nc1ccccc1)O/N=C1\CCCCC1c1ccc([N+](=O)[O-])cc1[N+](=O)[O-] (stereo not drawn) | -4.23%
Cc1ccc(NC(=O)C2CC(=O)N(c3ccc4c(c3)OCCO4)C2)cc1S(=O)(=O)N1CCCCCC1 (stereo not drawn) | 0.87%
Cc1nn(-c2ccccc2)c(C)c1NC(=O)CCl | 82.7% (active)
Cc1cccc(C(=O)NCCCN(C)CCCNC(=O)c2cccc(C)c2)c1 | -1.1%
CC(=O)Nc1ccc(C(=O)Nc2cccc(S(=O)(=O)NC3=NCCC3)c2)cc1 | 0.43%
Cc1ccc(/C=N/NC(=O)CN2CCN(Cc3ccccc3)CC2)s1 | -7.48%
Cc1cc(C)n2nc(C(=O)OC(C)C(=O)c3cc(C)c(C)cc3C)nc2n1 (stereo not drawn) | 3.12%
Cn1c(SCC(=O)N/N=C/c2ccc(O)c(O)c2)nc2ccccc21 | 52% (active)
COc1cc(/C=N/NC(=O)c2cc(C)n(-c3ccc(F)cc3)c2C)cc(OC)c1O | 35.7% (active)
Nc1ccc2nc3c(=O)[nH]c(=S)[nH]c3nc2c1 | 53.3% (active)
CCOC(=O)c1ccccc1NC(=O)c1c(N)n(C)c(=O)[nH]c1=O | -3.83%
CCN1CCN(C(=O)N[C@@H](C(=O)N[C@@H]2C(=O)N3C(C(=O)O)=C(CSc4nnnn4C)CS[C@H]23)c2ccc(O)cc2)C(=O)C1=O | -2.08%
COc1ccc(C(C(=O)NC2CCCCC2)N(C(=O)CCl)c2ccccc2Cl)cc1 (stereo not drawn) | 38.1% (active)
O=C1C(Cl)=C(N2CCOCC2)C(=O)N1c1ccccc1 | 3.26%
O=C(CN1C(=O)c2ccccc2C1=O)NCc1ccc(C(=O)O)cc1 | 3.69%
Fc1cccc(Cl)c1CSc1ccc(-c2ccco2)nn1 | 3.45%
Cc1ccc(/C=C2\SC(=S)N(CCC(=O)Nc3ccc(O)cc3)C2=O)cc1 | -1.64%
Cc1ccc(S(=O)(=O)N2[C@@H](c3ccccc3F)C(C(=O)O)=CC[C@H]2c2ccc(Cl)cc2)cc1 | -60.4%

Compound | inhibition
Cc1cc(Cl)c(S(=O)(=O)Nc2ccc3c(c2)OCCO3)cc1OCC(N)=O | 35.7% (active)
CC(C)(C)n1cnnc1Sc1ccc([N+](=O)[O-])cn1 | 39.1% (active)
CC(C)(C)n1nc(Cc2cccc3ccccc23)c(C#N)c1N | 26.1%
O=C(c1nnc(-c2ccc(Cl)cc2)o1)C1CCCC1 | -2.2%
Oc1cc2c(cc1O)CN(C(=S)NCCc1ccc(Cl)cc1)CCC2 | -0.15%
COC(=O)CCCC1=CC2=CC(=O)C(C)(OC(=O)c3cccs3)C(=O)C2=CN1c1cccc(C#N)c1 (stereo not drawn) | 10.6%
COc1ccc2c(c1)SC(C)CC2=O (stereo not drawn) | -1.85%
O=C(CSC(=S)N1CCOCC1)c1cc(Br)cc(Br)c1O | -51.7%
COc1ccc(C(=O)OCC(=O)c2ccc(Cl)s2)c(OC)c1OC | 2.69%
COc1ccc(Cl)cc1NC(=O)CN1CCN(C(=O)N2CCOCC2)CC1 | 1.76%
COc1ccc(-c2csc3ncnc(N4CCN(S(=O)(=O)c5cccc(F)c5)CC4)c23)cc1 | -26.4%
CCOC(=O)/C=C/c1ccc(C(F)(F)F)cc1S(=O)(=O)NC(C)(C)C | -1.78%
O=C(NCCCc1ccccc1)C1CCC(=O)N(CCc2ccc(Cl)cc2)C1 (stereo not drawn) | -1.06%
Cc1ccc(/C=C2/SC(=S)N(CCC(=O)NCCCN3CCOCC3)C2=O)cc1 | 36.4% (active)
COc1ccc(C(CNC(=O)c2ccc(NS(=O)(=O)c3ccc(F)c(C)c3)cc2)N(C)C)cc1 (stereo not drawn) | -9.5%
CSc1nsc(NC(=O)Nc2ccccc2)n1 | -11%
O=C1Nc2c(Br)cc(Br)cc2C1(O)N1CCOCC1 (stereo not drawn) | 71.2% (active)
CNC(=S)NNC(=O)c1oc2nc(-c3ccccc3)cc(-c3ccco3)c2c1N | 3.57%
Cc1ccc2nc(-c3ccncc3)cc(C(=O)Nc3ccncc3)c2c1 | 0.09%
COc1ccc(N2CCN(C(C)=C3C(=O)c4ccccc4C3=O)CC2)cc1 | 2.82%
COc1ccc(-c2cnc(SCCNC(=O)c3ccc4c(c3)OCO4)[nH]2)cc1 | -3.18%
CCOc1ccc(S(=O)(=O)N2CCN(C(=S)NCC3CCCO3)CC2)cc1 (stereo not drawn) | 2.59%
O=S(=O)(NCCS(=O)(=O)N1CCN(c2ccccc2)CC1)c1ccc(F)cc1 | -12.9%
O=C(OCc1nnc(-c2ccccc2)o1)c1cc(=O)[nH]c2ccccc12 | 8.64%

Compound | inhibition
O=C(CN1CCC(NC(=O)Nc2ccccc2)CC1)Nc1cccc([N+](=O)[O-])c1 | 5.63%
O=c1[nH]c2ccccc2n2c(-c3ccccc3)nnc12 | 69.1% (active)
CCOc1ccc(CCNC(=O)CN2C(=O)NC3(CCc4ccccc43)C2=O)cc1OCC (stereo not drawn) | 1.55%
CC(=O)c1c(-c2ccccc2)c2ccccc2[nH]c1=O | -2.94%
O=C(CNC(=O)c1cccnc1)N/N=C/c1cccnc1 | -0.23%
CCOC(=O)c1cnc2nc(SCc3ccccc3Cl)[nH]n2c1=O | -25.6%
Cc1ccc(S(=O)(=O)N2[C@@H](c3cccc(Cl)c3)C(C(=O)O)=CC[C@H]2c2ccc(Cl)c(Cl)c2)cc1 | -207%
Cc1ccc(-c2nn(-c3ccc(F)cc3)cc2C(=O)NCC(c2cccs2)N2CCOCC2)cc1 (stereo not drawn) | -3.34%
COc1ccc(S(=O)(=O)NCCCc2ccccc2)cc1 | 6.84%
O=C(Cc1c[nH]c2ccccc12)OCCOC(=O)Cc1c[nH]c2ccccc12 | -2.78%
CCN(C(=O)COC(=O)c1sccc1C)c1c(N)n(Cc2ccccc2)c(=O)[nH]c1=O | 13.2%
CC(C)(C)OC(=O)c1c(N)n(CCCN2CCCC2=O)c2nc3ccccc3nc12 | 63.9% (active)
C/C(=N\NC(=O)CC(C)C)c1c(C(F)(F)F)[nH]n(-c2nc3ccccc3s2)c1=O | -27.6%
COc1ccc(-c2csc(Nc3ccc(O)cc3)n2)cc1 | 44.8% (active)
O=C(Cc1ccc(Br)cc1)NCCN1CCOCC1 | -0.16%
CCOC(=O)N1CCC(c2cc(=O)n(-c3ccccc3)[nH]2)CC1 | 37.3% (active)
O=C(Cn1c(-c2ccccn2)nc2ccccc21)NCCN1CCOCC1 | 98.3% (active)
O=S(=O)(O)Oc1c[nH]c2ccccc12 | 62.3% (active)
CCN(CC(=O)NCc1ccc(Cl)cc1)C(=O)CSc1ccccc1 | -6.37%
O=C(CCn1c(SCC(=O)c2ccccc2)nc2ccccc2c1=O)NCc1ccc(F)cc1 | 62.5% (active)
O=C(Nc1cc(N2CCOCC2)ncn1)NC1(C(F)(F)F)Oc2ccc(Cl)cc2O1 (stereo not drawn) | 57.4% (active)

From PubChem BioAssay AID1974 (The Scripps Research Institute Molecular Screening Center, 2009)
